We go through 25 compounds from PubChem BioAssay (EPA / NIEHS).

As a reminder, the AC50 is the concentration giving half of the maximal activity seen.

A short description of assay [1]: ATG_PXRE_CIS: Attagene CIS-FACTORIAL HepG2 Assay for human Pregnane X Receptor Element (PXRE) (AID 2282957). The settings on record: HepG2 Attagene CIS-FACTORIAL PXRE reporter, mRNA; actives raise or lower the signal. Summed up: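 HepG2 cells transiently transfected with cis-element-driven multiplexed reporter units; after 24 h chemical exposure, reporter mRNA measured by RT-PCR, 6-FAM labelling, HpaI digestion and capillary electrophoresis. Bidirectional fitting relative to DMSO.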

Assay [2] in a line: ATG_PPRE_CIS: Attagene CIS-FACTORIAL HepG2 Assay for human Peroxisome Proliferator-activated Response Element (PPRE) (AID 2282958). The settings on record: HepG2 PPRE cis-element reporter, Attagene transcription factor profiling; actives raise or lower the signal. Summed up:
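Measured endpoint: PPRE-controlled reporter mRNA, detected by RT-PCR and capillary electrophoresis fluorescence, from transiently transfected HepG2 cells 24 h after dosing. Curves fitted in both directions using DMSO baseline.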

A short description of assay [3]: ATG_RORE_CIS: Attagene CIS-FACTORIAL HepG2 Assay for human RAR-related Orphan Receptor Element (RORE) (AID 2282959). The settings on record: HepG2 Attagene cis-factorial RORE reporter, mRNA; actives raise or lower the signal. An outline of the steps:
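Transiently transfected HepG2 reporter cells were treated 24 h. Reporter transcripts were detected by RT-PCR and capillary electrophoresis, with bidirectional fitting against DMSO.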

A short description of assay [4]: ATG_Sox_CIS: Attagene CIS-FACTORIAL HepG2 Assay for human SRY-box transcription factor (SOX) (AID 2282960). The settings on record: HepG2 Attagene cis-factorial SOX reporter, mRNA; actives raise or lower the signal. Summed up:
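Gain- or loss-of-signal endpoint, fitted bidirectionally with DMSO as negative control. Based on reporter mRNA from transfected HepG2 cells harvested 24 h post-treatment and quantified via RT-PCR and capillary electrophoresis.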

In assay [5] the target is Transcription factor Sp1 (Homo sapiens) (UniProt P08047). Briefly: ATG_Sp1_CIS: Attagene CIS-FACTORIAL HepG2 Assay for human Specificity Protein 1 (Sp1) (AID 2282961). The settings on record: HepG2 Sp1 cis-reporter transcription, actives raise or lower the signal. An outline of the steps: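 Endpoint reflects endogenous Sp1 transcriptional activity, not an exogenous fusion protein: HepG2 cells with transfected cis-regulated reporters, 24 h dosing, RT-PCR/capillary electrophoresis mRNA read-out, DMSO-normalised bidirectional fit.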

Assay [6] in a line: ATG_SREBP_CIS: Attagene CIS-FACTORIAL HepG2 Assay for human Sterol Regulatory Element Binding (SREBP) (AID 2282962). The settings on record: HepG2 Attagene cis-factorial SREBP reporter, mRNA; actives raise or lower the signal. An outline of the steps: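 HepG2 cells transiently transfected with multiplexed cis-element reporter units report endogenous transcription factor activity. After 24 h of chemical exposure, reporter mRNA was quantified by RT-PCR, 6-FAM labelling, HpaI digestion and capillary electrophoresis; bidirectional fits used DMSO as baseline.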

Assay [7] deals with Signal transducer and activator of transcription 3 (Homo sapiens) (UniProt P40763). Briefly: ATG_STAT3_CIS: Attagene CIS-FACTORIAL HepG2 Assay for human Signal Transducer and Activator of Transcription 3 (STAT3) (AID 2282963). The settings on record: HepG2, Attagene cis-factorial STAT3 reporter transcription; actives raise or lower the signal. An outline of the steps:
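HepG2 cells transiently transfected with cis-element-driven multiple reporter transcription units; after 24 h chemical exposure, reporter mRNA measured by RT-PCR, 6-FAM primer-extension labelling, HpaI digestion and capillary electrophoresis. Bidirectional fitting versus DMSO baseline.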

Assay [8] in a line: ATG_TA_CIS: Attagene CIS-FACTORIAL HepG2 Assay for human TA Basal Promoter (AID 2282964). The settings on record: HepG2 Attagene CIS-factorial TA basal promoter reporter; actives raise or lower the signal. An outline of the steps: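 Background-control readout: TA basal promoter reporter mRNA, fitted in both directions relative to DMSO. Measured by RT-PCR and capillary electrophoresis 24 hours after treating HepG2 human liver cells transiently carrying multiplexed cis-regulated reporter constructs.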

Assay [9] can be described thus: ATG_TCF_b_cat_CIS: Attagene CIS-FACTORIAL HepG2 Assay for human T-Cell-Factor with beta-catenin (TCF/b-cat) (AID 2282965). The settings on record: HepG2 TCF/beta-catenin cis-reporter transcription, actives raise or lower the signal. An outline of the steps: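 In this cis-format system, transfected HepG2 cells report endogenous transcription factor activity. Readout after 24 h exposure is reporter transcript abundance from RT-PCR and capillary electrophoresis, analysed for gain or loss of signal versus DMSO.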

Assay [10] can be described thus: ATG_TAL_CIS: Attagene CIS-FACTORIAL HepG2 Assay for human TAL Basal Promoter (AID 2282966).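 Further: background control endpoint measuring basal TAL promoter reporter mRNA not a specific factor.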 The settings on record: HepG2 Attagene cis-factorial TAL promoter reporter; actives raise or lower the signal. Summed up:
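HepG2 cells transiently transfected with multiplexed cis-promoter reporter units, dosed 24 h. Reporter mRNA quantified by RT-PCR, 6-FAM labelling, HpaI digestion and capillary electrophoresis; TAL basal promoter serves as background control, fitted bidirectionally versus DMSO.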

The source made the active and inactive calls. How the source made its calls: active means hit-call score of the fitted dose curve at least 0.9, where 1 is the maximum; inactive means score below 0.9.

Chain of Transcription factor Sp1 (Homo sapiens) (P08047 whole entry, looked up, the tested form may be a part): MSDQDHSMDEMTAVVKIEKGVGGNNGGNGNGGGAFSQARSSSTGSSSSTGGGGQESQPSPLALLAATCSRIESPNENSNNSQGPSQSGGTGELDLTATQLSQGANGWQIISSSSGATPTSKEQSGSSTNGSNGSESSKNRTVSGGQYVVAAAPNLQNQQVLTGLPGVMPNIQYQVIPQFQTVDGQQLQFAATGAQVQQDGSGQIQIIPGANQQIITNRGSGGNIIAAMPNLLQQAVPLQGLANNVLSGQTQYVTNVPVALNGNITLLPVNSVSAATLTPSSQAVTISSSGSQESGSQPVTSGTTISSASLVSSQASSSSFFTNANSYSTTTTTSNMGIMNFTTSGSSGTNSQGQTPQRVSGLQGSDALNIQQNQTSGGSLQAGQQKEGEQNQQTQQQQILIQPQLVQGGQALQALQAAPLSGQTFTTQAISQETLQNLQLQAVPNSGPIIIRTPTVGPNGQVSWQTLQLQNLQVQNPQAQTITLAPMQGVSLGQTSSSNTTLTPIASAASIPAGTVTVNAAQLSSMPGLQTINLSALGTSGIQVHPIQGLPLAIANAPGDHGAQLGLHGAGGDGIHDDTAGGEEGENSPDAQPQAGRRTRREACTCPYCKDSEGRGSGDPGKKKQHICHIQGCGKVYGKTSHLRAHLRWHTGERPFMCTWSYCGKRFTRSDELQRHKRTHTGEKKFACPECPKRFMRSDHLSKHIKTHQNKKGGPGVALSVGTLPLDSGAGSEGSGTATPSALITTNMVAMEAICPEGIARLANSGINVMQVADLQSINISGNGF
Chain of Signal transducer and activator of transcription 3 (Homo sapiens) (P40763 whole entry, looked up): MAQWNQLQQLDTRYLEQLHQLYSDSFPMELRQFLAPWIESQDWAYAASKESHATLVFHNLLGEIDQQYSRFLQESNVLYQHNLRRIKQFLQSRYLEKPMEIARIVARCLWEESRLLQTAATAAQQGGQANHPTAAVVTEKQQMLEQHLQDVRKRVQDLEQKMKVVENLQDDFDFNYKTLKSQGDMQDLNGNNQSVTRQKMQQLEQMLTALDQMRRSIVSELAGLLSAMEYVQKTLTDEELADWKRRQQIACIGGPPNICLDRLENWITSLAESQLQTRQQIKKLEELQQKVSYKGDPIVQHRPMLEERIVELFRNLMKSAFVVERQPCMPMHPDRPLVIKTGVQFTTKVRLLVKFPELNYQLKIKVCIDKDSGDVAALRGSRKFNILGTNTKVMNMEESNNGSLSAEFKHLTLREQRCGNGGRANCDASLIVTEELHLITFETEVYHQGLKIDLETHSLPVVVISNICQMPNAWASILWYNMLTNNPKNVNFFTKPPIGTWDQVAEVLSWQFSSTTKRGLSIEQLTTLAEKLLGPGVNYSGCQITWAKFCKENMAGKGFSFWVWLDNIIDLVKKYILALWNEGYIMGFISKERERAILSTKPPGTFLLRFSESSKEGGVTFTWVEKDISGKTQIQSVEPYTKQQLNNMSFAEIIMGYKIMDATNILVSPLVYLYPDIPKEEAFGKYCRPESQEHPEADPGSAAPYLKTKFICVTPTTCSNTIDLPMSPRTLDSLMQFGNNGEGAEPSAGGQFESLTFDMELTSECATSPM

For the compound `Nc1ccn([C@H]2CS[C@@H](CO)O2)c(=O)n1`, the result in [1], in assay [2], in [3], in assay [4], in assay [5] and in assay [6] was inactive. Besides, the outcome in assay [7], in assay [8], in [9] and in assay [10] was inactive.
Take `CC1CCC(C(C)C)C(O)C1` (stereo not given): the result in assay [1], in assay [2], in assay [3], in assay [4], in [5] and in assay [6] was inactive. Moreover, the call in [7], in assay [8], in [9] and in assay [10] was inactive.
Take `O=C(c1ccccc1)C(O)c1ccccc1` (stereo not given): in assay [1], the AC50 is 57 µM (active). Moreover, the outcome in [2], in assay [3], in [4], in assay [5], in assay [6] and in assay [7] was inactive. Also, the compound was called inactive in [8], in [9] and in [10].
Turning to `C=C1C[C@]23C[C@@]1(O)CC[C@H]2[C@@]12C=C[C@H](O)[C@@](C)(C(=O)O1)[C@H]2[C@@H]3C(=O)O`, the outcome in [1], in assay [2], in assay [3], in [4], in [5] and in assay [6] was inactive. Further, the compound was called inactive in assay [7], in assay [8], in assay [9] and in [10].
Regarding `CC(=O)Nc1ccc(C(=O)CCl)cc1`, the result in [1], in assay [2], in assay [3], in [7], in [8] and in assay [9] was inactive. Besides, the result in assay [10] was inactive. Further, the AC50 in [4] was 8.57 µM (active); in assay [5], 8.32 µM (active); in assay [6] it was 8.67 µM (active).
As for `C1CCCCC1`, the compound was called inactive in assay [1], in assay [2], in assay [3], in assay [4], in [5] and in assay [6]. Moreover, the outcome in assay [7], in [8], in assay [9] and in assay [10] was inactive.
With `CC(=O)C1(C)CC2=C(CCCC2(C)C)CC1C` (stereo not given), the AC50 in [1] was 25.6 µM (active); in [2], 100 µM (active); in assay [3], 74.4 µM (active); in [5] it was 162 µM (active); in [6], 85.8 µM (active); in [9] it was 73.3 µM (active). In assay [10], the AC50 is 148 µM (active). The compound was classed as inactive in assay [4], in assay [7] and in [8].
On to `ClC(c1ccccc1)(c1ccccc1)c1ccccc1`, for which, in assay [1], the half-maximal activity concentration (AC50) was 2.59 µM (active). Further, the call in assay [2], in [3], in assay [4], in assay [5], in assay [6] and in assay [7] was inactive. Moreover, the compound was classed as inactive in [8], in assay [9] and in [10].
In the case of `O=C(O)CCCCCCCCCCCC(=O)O`, the result in assay [1], in assay [2], in assay [3], in assay [4], in [5] and in assay [6] was inactive. For the same compound, the compound was called inactive in assay [7], in [8] and in [9].
With `CC1(C)COCN1`, the compound was called inactive in [1], in assay [2], in assay [3], in assay [4], in assay [5] and in assay [6]. Moreover, the compound was called inactive in [7], in [8], in assay [9] and in assay [10].
`COC(=O)c1cccnc1`: the call in assay [1], in [2], in assay [3], in assay [4], in assay [5] and in assay [6] was inactive. Moreover, the compound was called inactive in [7], in [8], in [9] and in assay [10].
Take `CC1=C(Br)C(=O)C(Br)=C/C1=C(/c1ccccc1S(=O)(=O)O)c1cc(Br)c(O)c(Br)c1C`: the AC50 in assay [1] was 26.2 µM (active). The call in assay [2], in assay [3], in [4], in assay [5], in [6] and in [7] was inactive. Besides, the call in assay [8], in assay [9] and in assay [10] was inactive.
In the case of `CS(=O)(=O)OCCCCOS(C)(=O)=O`, the AC50 in assay [1] is 55.8 µM (active). The call in assay [2], in assay [3], in assay [4], in [5], in assay [6] and in assay [7] was inactive. For the same compound, the compound was classed as inactive in assay [8] and in assay [9].
For the compound `CN1C(=O)c2ccccc2C1=O`, the call in assay [1], in assay [2], in [3], in assay [4], in [5] and in assay [6] was inactive. The call in assay [7], in assay [8], in assay [9] and in assay [10] was inactive.
As to `CCCCCC(C=O)=Cc1ccccc1`, the AC50 in assay [1] was 24.5 µM (active); in [2], 26.5 µM (active). The compound was classed as inactive in assay [3], in [4], in [5], in assay [6], in [7] and in [8]. Further, the compound was classed as inactive in assay [9].
With `c1ccc2[nH]cnc2c1`, the compound was classed as inactive in assay [1], in assay [2], in assay [3], in [4], in [5] and in assay [6]. For the same compound, the call in [7], in assay [8] and in [9] was inactive.
On to `CC(C)(C)c1ccc(C(=O)O)cc1`, for which the result in assay [1], in assay [2], in assay [3], in [4], in assay [5] and in assay [6] was inactive. Moreover, the compound was classed as inactive in assay [7], in [8] and in [9].
For the compound `OCc1ccc(Cl)cc1Cl`, the compound was classed as inactive in assay [1], in assay [2], in assay [3], in assay [4], in [5] and in assay [6]. Besides, the compound was called inactive in [7], in [8], in assay [9] and in [10].
In the case of `CC=CC=CCOC(=O)C(C)C`, the AC50 in assay [1] is 25 µM (active). Also, the call in assay [2], in [3], in [4], in assay [5], in assay [6] and in assay [7] was inactive. Also, the call in [8], in assay [9] and in assay [10] was inactive.
With `CCCCOC(=O)CCCCCCCC(=O)OCCCC`, the outcome in assay [1], in assay [2], in assay [3], in [4], in [5] and in assay [6] was inactive. Moreover, the compound was classed as inactive in [7], in assay [8] and in assay [10]. Moreover, the AC50 in assay [9] was 128 µM (active).
As for `COc1ccc(CCN2CCC(Nc3nc4ccccc4n3Cc3ccc(F)cc3)CC2)cc1`, the call in [1], in assay [2], in [3], in assay [4], in [5] and in assay [7] was inactive. Further, the compound was called inactive in assay [8], in assay [9] and in assay [10]. In assay [6], the AC50 was 2.12 µM (active).
With `CCCC[P+](CCCC)(CCCC)CCCC`, the result in assay [1], in assay [2], in assay [3], in [4], in [5] and in assay [6] was inactive. Also, the result in assay [7], in assay [8], in [9] and in assay [10] was inactive.
For `O=C(O)c1ccc(O)cc1`, the call in assay [1], in [2], in assay [3], in assay [4], in assay [5] and in assay [6] was inactive. Also, the compound was called inactive in [7], in assay [8], in assay [9] and in assay [10].
With `CCCCCCCCCCCCS(=O)(=O)Cl`, the call in assay [1], in assay [2], in assay [3], in [4], in [5] and in assay [6] was inactive. Moreover, the call in assay [7], in assay [8], in [9] and in [10] was inactive.
Regarding `O=C1OC(=O)c2c(Br)c(Br)c(Br)c(Br)c21`, the call in assay [1], in assay [2], in assay [3], in assay [4], in assay [5] and in assay [6] was inactive. For the same compound, the compound was classed as inactive in assay [7], in assay [8], in [9] and in assay [10].
